Experiment [1] can be described thus: E. coli DRC41 culture turbidity changes, primary screen, E. coli filamentation inducer project, strain DRC41, OD650, 48 h (AID 1152).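 Note: E. coli MC1000 strain DRC41 lacking acrAB efflux pump and sulA.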 Conditions: E. coli DRC41 (acrAB sulA), higher = more signal, called active from +8 up or from −8 down.
Experiment [2] is described as follows: small-molecule binders of probe aLefty1, primary screen, biochemical, small-molecule microarray, 635/667 nm fluorescence (AID 1153).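 Note: score merges spot fluorescence with signal-to-noise ratio from the scanned slide images.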 Conditions: higher = more signal.
Experiment [3] can be described thus: PSAC antagonists in infected red cells, primary screen, cell-based, P. falciparum Indochina, OD700, 1 h (AID 1154). Conditions: P. falciparum Indochina infected RBC osmotic lysis, higher = more signal, called active from +8 up or from −8 down.
Experiment [4] in a line: PSAC antagonists in infected red cells, primary screen, cell-based, P. falciparum Indochina, OD700, 2 h (AID 1155).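 Note: lysis reports solute entry through the parasite surface anion channel PSAC; channel blockers reduce lysis of infected cells.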 Conditions: P. falciparum Indochina infected erythrocytes, osmotic lysis OD700; higher = more signal, called active from +8 up or from −8 down.
Experiment [5] in a line: osmotic lysis modulators in infected erythrocytes, primary screen, PSAC antagonist project, cell-based, P. falciparum Indochina, OD700, 3 h (AID 1156). The settings on record: higher = more signal, called active from +8 up or from −8 down.
Experiment [6] is described as follows: PSAC antagonists in infected red cells, primary screen, cell-based, P. falciparum Indochina, OD700, 18 h (AID 1157). The settings on record: P. falciparum Indochina infected erythrocytes, osmotic lysis OD700, 18 h; higher = more signal, called active from +8 up or from −8 down.
Experiment [7] can be described thus: modulators of S6 phosphorylation in cells, primary screen, cell-based, A549, cytoblot, luminescence, serum-stimulated (AID 1158).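 Note: serum-stimulated A549 lung adenocarcinoma cells; signal is phosphorylated S6 detected by cytoblot immunostaining with HRP secondary.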 The settings on record: A549 phospho-S6 cytoblot, 5 h, higher = more signal.
The target of experiment [8] is NADPH oxidase 2 (Homo sapiens) (UniProt P04839). Nature of the experiment: NOX2-dependent H2O2 signal modulators, primary screen, NOX inhibitor project, cell-based, HEK293-NOX2, PMA-stimulated, Amplex Red fluorescence (AID 1159). Note: test concentration not given here. Conditions: 45 min, higher = more signal, called active from +8 up or from −8 down.
Chain of NADPH oxidase 2 (Homo sapiens) (P04839 whole entry, looked up): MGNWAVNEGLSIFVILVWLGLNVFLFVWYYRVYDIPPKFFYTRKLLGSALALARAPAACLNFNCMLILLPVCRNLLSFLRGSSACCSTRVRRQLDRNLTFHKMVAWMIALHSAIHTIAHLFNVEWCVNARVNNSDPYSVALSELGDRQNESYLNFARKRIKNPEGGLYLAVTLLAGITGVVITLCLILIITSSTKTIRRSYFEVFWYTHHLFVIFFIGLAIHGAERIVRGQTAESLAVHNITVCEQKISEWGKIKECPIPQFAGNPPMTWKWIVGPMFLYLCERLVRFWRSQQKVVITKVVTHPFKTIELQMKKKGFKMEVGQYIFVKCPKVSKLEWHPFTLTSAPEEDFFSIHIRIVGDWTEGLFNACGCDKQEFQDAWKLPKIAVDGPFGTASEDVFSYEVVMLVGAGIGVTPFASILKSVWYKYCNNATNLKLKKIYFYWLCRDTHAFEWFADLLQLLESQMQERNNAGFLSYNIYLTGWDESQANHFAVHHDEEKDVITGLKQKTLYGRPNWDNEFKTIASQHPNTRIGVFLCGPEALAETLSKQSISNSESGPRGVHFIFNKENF
Experiment [9] has as its target NADPH oxidase 4 (Homo sapiens) (UniProt Q9NPH5). Nature of the experiment: NOX4-dependent H2O2 signal modulators, primary screen, NOX inhibitor project, cell-based, HEK293-NOX4, tetracycline-induced, Amplex Red fluorescence (AID 1160). The settings on record: 45 min, higher = more signal, called active from +8 up or from −8 down.
Experiment [10] addresses NADPH oxidase 5 (Homo sapiens) (UniProt Q96PH1). Briefly: NOX5-dependent H2O2 signal modulators, primary screen, NOX inhibitor project, cell-based, HEK293-NOX5, Amplex Red fluorescence (AID 1161). Conditions: HEK293-NOX5, ionomycin, 45 min, higher = more signal.
Experiment [11] in a line: A549 cell viability effects, profiling panel, calcein-AM fluorescence, 48 h, basal (AID 1162). Note: test concentration not given here. The settings on record: higher = more signal.
Experiment [12] is described as follows: adipocyte viability effects, profiling panel, cell-based, 3T3-L1 adipocytes, calcein-AM fluorescence, 48 h, basal (AID 1163). Note: test concentration not given here. The settings on record: 3T3-L1 adipocytes viability, higher = more signal.
Experiment [13] can be described thus: HepG2 cell viability effects, profiling panel, calcein-AM fluorescence, 48 h, basal (AID 1164). Note: test concentration not given here. Conditions: higher = more signal.
The nature of experiment [14]: MM1S cell viability effects, profiling panel, calcein-AM fluorescence, 48 h, basal (AID 1165).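 Note: viability of MM1S multiple myeloma cells under basal unstimulated conditions; test concentration not given here.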 The settings on record: higher = more signal.
Experiment [15] in a line: basal RPMI8226 viability, no added stimulus, profiling panel, cell-based, calcein-AM fluorescence, 48 h, PK04 Diversity Set (AID 1166).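 Note: cells grown under basal conditions without added stimulus; test concentration not given here.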 Conditions: RPMI8226 myeloma viability, higher = more signal.
Experiment [16] can be described thus: basal HepG2 mitochondrial membrane potential changes, profiling panel, cell-based, JC-1 fluorescence, 24 h, 100 nL compound (AID 1167). Note: test concentration not given here. The settings on record: higher = more signal.
Experiment [17] can be described thus: basal 3T3-L1 adipocyte mitochondrial potential changes, profiling panel, cell-based, JC-1 fluorescence, 3T3-L1 adipocytes, 24 h, 100 nL compound (AID 1168). Note: test concentration not given here. The settings on record: JC-1 mitochondrial fluorescence, higher = more signal, called active from +8 up or from −8 down.
Experiment [18] can be described thus: basal RPMI8226 mitochondrial membrane potential changes, profiling panel, cell-based, JC-1 fluorescence, 24 h, 100 nL compound (AID 1169). Note: test concentration not given here. The settings on record: RPMI8226 myeloma, JC-1 mitochondrial potential fluorescence, higher = more signal.
A short description of experiment [19]: basal MM1S mitochondrial membrane potential changes, profiling panel, cell-based, JC-1 fluorescence, 24 h, 100 nL compound (AID 1170). Note: test concentration not given here. The settings on record: higher = more signal.
A short description of experiment [20]: A549 lung cancer cell viability effects, profiling panel, resazurin fluorescence, 24 h, PK04 Diversity Set (AID 1171). Note: test concentration not given here. The settings on record: higher = more signal, called active from +8 up or from −8 down. For orientation: Alamar Blue is a resazurin reagent that responds to reducing activity.

Z-score and composite z-score data for nine molecules are collected here from PubChem BioAssay.

Activity calls are given as the source filed them.

Chain of NADPH oxidase 5 (Homo sapiens) (Q96PH1 whole entry, looked up): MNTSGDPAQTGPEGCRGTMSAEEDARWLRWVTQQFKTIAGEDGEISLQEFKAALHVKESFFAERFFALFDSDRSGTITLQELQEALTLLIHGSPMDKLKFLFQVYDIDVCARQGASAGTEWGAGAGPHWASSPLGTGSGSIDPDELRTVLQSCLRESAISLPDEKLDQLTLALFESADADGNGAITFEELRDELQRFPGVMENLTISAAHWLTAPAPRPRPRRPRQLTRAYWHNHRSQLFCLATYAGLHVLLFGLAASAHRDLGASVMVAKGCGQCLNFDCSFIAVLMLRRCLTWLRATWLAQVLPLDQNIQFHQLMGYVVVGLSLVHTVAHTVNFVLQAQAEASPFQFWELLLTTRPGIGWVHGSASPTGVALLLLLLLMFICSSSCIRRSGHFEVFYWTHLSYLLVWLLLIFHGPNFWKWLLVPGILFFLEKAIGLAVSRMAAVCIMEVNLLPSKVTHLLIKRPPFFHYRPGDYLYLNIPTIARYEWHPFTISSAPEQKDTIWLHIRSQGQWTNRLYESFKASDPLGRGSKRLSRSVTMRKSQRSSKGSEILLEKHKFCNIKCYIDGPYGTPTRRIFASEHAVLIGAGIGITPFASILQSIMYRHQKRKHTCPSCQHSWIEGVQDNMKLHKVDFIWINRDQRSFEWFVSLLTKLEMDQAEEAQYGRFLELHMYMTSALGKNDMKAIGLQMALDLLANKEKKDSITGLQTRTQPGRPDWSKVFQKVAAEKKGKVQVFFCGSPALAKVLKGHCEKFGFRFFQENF
Chain of NADPH oxidase 4 (Homo sapiens) (Q9NPH5 whole entry, looked up): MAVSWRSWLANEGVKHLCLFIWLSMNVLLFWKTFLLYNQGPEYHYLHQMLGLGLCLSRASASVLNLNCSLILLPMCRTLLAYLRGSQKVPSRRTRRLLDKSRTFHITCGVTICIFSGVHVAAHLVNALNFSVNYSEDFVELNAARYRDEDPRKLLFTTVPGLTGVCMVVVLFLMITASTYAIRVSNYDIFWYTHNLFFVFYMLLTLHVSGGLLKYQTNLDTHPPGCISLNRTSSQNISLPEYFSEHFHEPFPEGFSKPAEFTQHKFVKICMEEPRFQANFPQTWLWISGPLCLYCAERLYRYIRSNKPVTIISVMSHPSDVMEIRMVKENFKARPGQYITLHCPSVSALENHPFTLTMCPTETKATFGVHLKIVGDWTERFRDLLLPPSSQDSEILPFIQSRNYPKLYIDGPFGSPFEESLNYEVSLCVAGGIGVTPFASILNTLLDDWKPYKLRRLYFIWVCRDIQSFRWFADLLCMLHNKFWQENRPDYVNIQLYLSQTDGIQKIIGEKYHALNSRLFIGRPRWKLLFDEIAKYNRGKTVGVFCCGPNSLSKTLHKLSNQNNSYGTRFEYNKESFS

As to `[N-]=[N+]=Nc1ccccc1[C@H]1OC(c2ccc(OCCCO)cc2)=N[C@@]1(CCS(=O)(=O)c1ccccc1)C(=O)N1CCOCC1`, the z-score in [1] was 0.399 (inactive); in experiment [3], 31 (active); in experiment [4], 23.6 (active); in experiment [5], 1.88 (inactive); in experiment [6], 4.6 (inactive); in experiment [7], 0.211. Further, the z-score in [8] was 0.404 (inactive); in experiment [9] it was 1.56 (inactive); in [10] it was 1.36; in [11], 0.412; in experiment [12] it was -0.0376; in experiment [13], 0.402. For the same molecule, the z-score is -0.655 in [14]; -0.184 in [15]; -1.34 in experiment [16]; -0.392 (inactive) in experiment [17]; -0.666 in experiment [18]; -1.47 in [19]. Further, in experiment [20], the z-score was -0.913 (inactive). Further, in experiment [2], the composite z-score came out at 1.48.

For the molecule `COCCCNC(=O)[C@@]1(C)c2ccccc2C(=O)N(Cc2ccccc2)[C@H]1c1ccc(CO)cc1`, the z-score was -0.0509 (inactive) in experiment [1]; 2.68 (inactive) in experiment [3]; 0.179 (inactive) in [4]; 2.67 (inactive) in experiment [5]; -0.487 (inactive) in experiment [6]; 2.82 in experiment [7]. Also, the z-score in [8] was -1.63 (inactive); in experiment [9], -2.44 (inactive); in [10], -2.66; in [11], 0.587; in experiment [12], 0.928; in [13] it was -0.0853. In addition, the z-score in [14] is -0.174; in experiment [15], -2.12; in experiment [16], 0.548; in experiment [17], -1.39 (inactive); in experiment [18], -0.648; in experiment [19], -0.514. The z-score in experiment [20] was 0.22 (inactive). The molecule further gave a composite z-score in experiment [2] of 0.114.

In the case of `C=CC[C@@]1(C(=O)OC)N=C(c2ccc(OCCCO)cc2)O[C@@H]1c1ccccc1CN=[N+]=[N-]`, the z-score was 1.24 (inactive) in experiment [1]; 26.9 (active) in [3]; 18.7 (active) in experiment [4]; -0.26 (inactive) in experiment [5]; 3.48 (inactive) in experiment [6]; 1.79 in experiment [7]. The z-score was -4.05 (inactive) in experiment [8]; 0.419 (inactive) in experiment [9]; -3.1 in [10]; -0.817 in [11]; 0.358 in [12]; -1.13 in [13]. Also, the z-score was -2.7 in experiment [14]; -3.17 in experiment [15]; 0.195 in experiment [16]; 1.31 (inactive) in experiment [17]; -0.969 in experiment [18]; -0.949 in experiment [19]. Moreover, in experiment [20], the z-score is -1.19 (inactive). The same molecule gave a composite z-score in [2] of 0.0674.

Turning to `CCOC(=O)C=Cc1cccc(OC)c1O`, the z-score in experiment [1] was -0.572 (inactive); in experiment [3] it was 21.2 (active); in experiment [4], 2.21 (inactive); in [5], 0.957 (inactive); in experiment [6], -1.28 (inactive); in experiment [7], 1.73. Further, the z-score in experiment [8] is -5.37 (inactive); in experiment [9] it was -5.92 (inactive); in [10], -6.34; in [11], -0.364; in experiment [12] it was 0.532; in experiment [13], -0.834. The z-score in [14] is 0.408; in [15], -1.61; in experiment [16], -0.94; in experiment [17] it was 0.151 (inactive); in experiment [18], -0.149; in [19] it was -1.25. The z-score in experiment [20] was -0.787 (inactive). In experiment [2], the composite z-score was -0.184.

As to `NC(=O)NCC#Cc1ccc2c(c1)[C@]1(C(=O)N2)[C@H](c2ccccc2OCCO)N2[C@H](c3ccccc3)[C@H](c3ccccc3)OC(=O)[C@H]2[C@@H]1C(=O)N1CCCCCCC1`, the z-score in experiment [1] is 1.01 (inactive); in experiment [3], 1.71 (inactive); in [4], 0.786 (inactive); in [5] it was 1.19 (inactive); in experiment [6], 0.443 (inactive); in [7] it was -0.281. For the same molecule, the z-score in experiment [8] was 1.87 (inactive); in experiment [9] it was 0.893 (inactive); in experiment [10] it was 0.768; in experiment [11], -0.169; in experiment [12], 0.73; in [13], 0.231. Besides, the z-score in [14] is -0.0358; in experiment [15], 0.236; in [16], -0.978; in experiment [17], 0.303 (inactive); in experiment [18], -0.498; in [19], 0.143. In addition, the z-score in experiment [20] is 0.414 (inactive). In experiment [2], this molecule registered a composite z-score of 2.71.

Consider `COc1ccc(CCNC(=O)[C@@]2(C)c3ccccc3C(=O)N(Cc3ccccc3)[C@H]2c2ccc(CO)cc2)cc1`, for which the z-score in [1] is 1.09 (inactive); in experiment [3], 6.03 (inactive); in experiment [4] it was 0.219 (inactive); in experiment [5], 0.474 (inactive); in experiment [6], -0.73 (inactive); in experiment [7], 2.24. Further, the z-score is -3.58 (inactive) in experiment [8]; -3.9 (inactive) in experiment [9]; -4.78 in experiment [10]; -0.973 in experiment [11]; 0.456 in [12]; -0.833 in experiment [13]. For the same molecule, the z-score in experiment [14] was -0.886; in experiment [15], -2.55; in [16], 1.05; in [17] it was -0.965 (inactive); in [18], -0.0556; in experiment [19], -0.986. For the same molecule, the z-score in experiment [20] is 2.17 (inactive). Also, the composite z-score in experiment [2] turned out to be 0.187.

For the molecule `COc1ccc([Si](C)(C)[C@H]2[C@H](CC(=O)N3CCC[C@H]3CO)O[C@@]3(C(=O)N(c4ccccc4)c4ccccc43)[C@@H]2C)cc1`, the z-score in experiment [1] is 3.01 (inactive); in experiment [3] it was 1.84 (inactive); in [4], -0.132 (inactive); in experiment [5], -0.0926 (inactive); in [6] it was -0.284 (inactive); in experiment [7], 1.48. The z-score in experiment [8] was 1.44 (inactive); in [9], 1.46 (inactive); in experiment [10], 1.96; in experiment [11], 1.35; in experiment [12], 0.42; in [13], 0.628. In addition, the z-score in [14] was 1.63; in [15], 0.912; in experiment [16], 2.53; in experiment [17], -0.667 (inactive); in [18] it was 0.421; in experiment [19], -0.947. The z-score in experiment [20] was 1.63 (inactive). In experiment [2], this molecule registered a composite z-score of 0.228.

On to `C[n+]1ccc2ccc(O)cc2c1`, for which the z-score was 0.0539 (inactive) in experiment [1]; 0.907 (inactive) in experiment [3]; 0.557 (inactive) in experiment [4]; 1.95 (inactive) in [5]; 0.374 (inactive) in experiment [6]; 0.387 in [7]. The z-score in [8] was -0.469 (inactive); in experiment [9], -0.566 (inactive); in experiment [10], 0.0145; in experiment [11], -0.274; in [12], 0.509; in [13], -1.33. In addition, the z-score was 0.653 in [14]; -1.91 in [15]; -0.774 in experiment [16]; -0.917 (inactive) in [17]; 1.03 in experiment [18]; -0.723 in experiment [19]. The z-score in experiment [20] was -0.733 (inactive). In addition, the composite z-score in experiment [2] was -0.109.

Regarding `COC(=O)[C@@]1(Cc2ccccc2)[C@H]2c3cc(C(=O)N(C)C)n(Cc4cc(F)c(F)c(F)c4)c3C[C@H]2CN1C(=O)c1ccccc1`, the z-score in experiment [1] is -1.61 (inactive); in experiment [3] it was 8.57 (active); in experiment [4] it was 1.65 (inactive); in experiment [5], 0.893 (inactive); in experiment [6], 1.4 (inactive); in experiment [7], -0.0786. Besides, the z-score in [8] is -0.0214 (inactive); in experiment [9], 1.57 (inactive); in [10], 2.13; in experiment [11] it was -0.749; in [12], 0.135; in [13], 0.545. Also, the z-score in experiment [14] was -2.11; in [15], -4.67; in experiment [16], 0.891; in experiment [17] it was -1.35 (inactive); in experiment [18] it was -0.368; in experiment [19] it was -0.951. For the same molecule, the z-score in experiment [20] is -0.0085 (inactive). The molecule also showed a composite z-score in experiment [2] of 0.611.
